Drawing on PubChem BioAssay (NCI), this text covers growth for 39 compounds.

The panel holds about 83,000 compounds, 20% with a hit somewhere; the sample as a whole holds those more often.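 How to read the values: 0–100, growth inhibition (40 = 60% inhibited); 0, no net growth; -100 to 0, cell death (-40 = 40% of starting cells died; -100 = all dead).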 Unmarked numbers belong to inactive results. The source made the active and inactive calls. The calls were made as follows: active = growth percent below 10; inactive = the rest.

One experiment relates to MALME-3M melanoma. The experiment in a line: NCI-60 one-dose screen, 48 h (100 = growth as untreated, 0 = no growth, -100 = all killed). To be noted: 10 µM unless noted.
For the compound `C=C(C)[C@@H]1CC[C@]2(CNCCO)CC[C@]3(C)[C@H](CC[C@@H]4[C@@]5(C)CCC(N)[C@@](C)(CO)[C@@H]5CC[C@]43C)[C@@H]12` (stereo partly drawn), the growth is -84.2% (active).

With `O=S(=O)(NCCNc1cc(-c2c(-c3cccc(O)c3)nc3sccn23)ccn1)c1ccc(Cl)cc1`, the growth is 94%.

`CC(C)(C)Nc1c(-c2c3ccccc3cc3ccccc23)nc2ccccn12`: the growth is 80.6%.

As for `CN(C)CCOC(=O)Nc1ccc(Cl)cc1`, the growth was 114%.

Turning to `CCOc1ccc(-c2nc3ccc(-c4nc5ccc(N6CCN(C)CC6)cc5[nH]4)cc3[nH]2)cc1OCC`, the growth is -34.7% (active).

`N[C@H]1CCC[C@@H]1NCCCCN1C(=O)c2cccc3cccc(c23)C1=O`: the growth was 104%.

Turning to `COc1ccc(/C=C(\C#N)n2nnc3cc(F)c(F)cc32)c(OC)c1OC`, the growth is 93.4%.

For the compound `COc1cc2ccccc2cc1C(=O)NC(=S)Nc1ccc(-c2nc3ccccc3[nH]2)cc1`, the growth is 48%.

As to `Cc1ccc(/C=C(\C#N)n2nnc3cc(Cl)c(Cl)cc32)cc1`, the growth is 44%.

Consider `CC(C)(O)c1cccc(F)c1`, for which the growth is 101%.

For the compound `O=C1Nc2ccc(Cl)cc2/C1=N/N=C/c1c[nH]c2ccccc12`, the growth was 82.8%.

On to `N#Cc1c(-c2ccccc2)nc(SCC2CO2)nc1N1CCOCC1` (stereo not drawn), for which the growth is 25.7%.

For the compound `COc1cc2c(cc1OC)-c1ccc3cc4c(cc3c1N(CCCN(C)C)C2)OCO4`, the growth is 58.2%.

With `C=C1C(=O)O[C@H]2[C@H]1CC/C(Cn1cc(CNCCc3c[nH]c4ccc(Cl)cc34)nn1)=C\CC[C@@]1(C)O[C@@H]21`, the growth was 53.9%.

On to `C#CC[C@H](N)C(=O)O`, for which the growth was 97% [20 µM].

For `O=C(Oc1ccc([N+](=O)[O-])cc1)c1ccc(CBr)cc1`, the growth is 97.9%.

With `OC(CBr)c1ccnc2ccccc12` (stereo not drawn), the growth is 96.3%.

For the compound `CCCNCC(=O)Nc1ccc(C(=O)OC(C)(C)CC)cc1`, the growth was 90.9%.

Consider `CC(=O)c1cc2c(o1)C(=O)c1ccccc1C2=O`, for which the growth is -97.9% (active).

For `CS(=O)(=O)c1ccc(-c2[nH]c3ccc(F)cc3c2/C=N/NC(N)=S)cc1`, the growth was 55.9%.

`CC(C)c1ccc(C(=O)OC(=O)c2ccc(C(C)C)cc2)cc1`: the growth is 86.3%.

Consider `N=C(N)c1ccc(-c2ccc(-c3ccc(Cl)c(Cl)c3)o2)nc1`, for which the growth is 105%.

As for `N#C/C=C(\c1ccc([N+](=O)[O-])cc1)n1nnc2cc(Cl)c(Cl)cc21`, the growth was 40.7%.

For `CS(=O)(=O)c1ccc(-c2nc3cc(Cl)ccc3n2CC(=O)NO)cc1`, the growth is 108%.

As for `CC(=O)Nc1cccc(C2=CC(c3ccc(C)cc3)n3ncnc3N2)c1` (stereo not drawn), the growth is 119%.

Turning to `CCn1c(Sc2nnc(NC(=O)CCN3CCCC3)s2)nc2c1c(=O)n(C)c(=O)n2C`, the growth was 107%.

As to `N#Cc1c(NC(=O)c2cccc(C(F)(F)F)c2)sc2c1CCC(=O)C2`, the growth was -64.9% (active).

As to `CC(C)(C)c1ccc(C(=O)Nc2sc3c(c2C(N)=O)CCC(=O)C3)cc1`, the growth is -53.4% (active).

Regarding `CCOC(=O)c1c(C)nc2c(c1N)/C(=C/c1cc(OC)c(OC)c(OC)c1)C(=O)N2c1ccc(OC)cc1`, the growth is 76%.

For the compound `Nc1nc(Nc2ccc(Cl)cc2)nn1S(=O)(=O)c1ccc(-c2ccc(F)cc2)cc1`, the growth is 113%.

Regarding `CCNCCNc1cc(-c2ccc(C(F)(F)F)cc2)c(C#N)c2nc3cc(Cl)c(Cl)cc3n12`, the growth was -77.9% (active).

Consider `C=CCN1C(=O)[C@]2(SC1=S)[C@H](c1cccc(Cl)c1)CN(C)[C@]21C(=O)NC2C=CC(Cl)=C[C@H]21` (stereo partly drawn), for which the growth was 35.7%.

In the case of `O=C(/C=C/C12c3ccccc3C(c3ccccc31)C1C(=O)N(c3ccccc3)C(=O)C12)c1ccccc1` (stereo not drawn), the growth was -38.1% (active).

For the compound `O=S(=O)(Nc1ccsc1-c1nc(-c2ccccc2)no1)c1cc(Cl)cc(Cl)c1`, the growth was 99.6%.

As for `CNC1(C#N)CCN(Cc2ccccc2)CC1`, the growth was 226%.

Regarding `COc1cc2cc(Oc3ccc(NC(=O)Nc4cc(C(F)(F)F)cc(C(F)(F)F)c4)cc3)c(C)nc2cc1OCCN1CCCCC1`, the growth was -86.2% (active).

As to `CC(C)n1nc(C#Cc2cccc3cc(-c4cccc(C(F)(F)F)c4)ncc23)c2c(N)ncnc21`, the growth is 93.1%.

Regarding `N[C@@H]1CCC[C@H]1NCCCCN1C(=O)c2cccc3cccc(c23)C1=O`, the growth is 116%.

As for `CCN(CC)CCOC(=O)N1c2ccccc2Sc2ccccc21`, the growth was 91.4%.

The subject of a further experiment is MDA-MB-231 breast. The experiment is described as above. The note with it: 10 µM unless noted.
For the compound `C=C(C)[C@@H]1CC[C@]2(CNCCO)CC[C@]3(C)[C@H](CC[C@@H]4[C@@]5(C)CCC(N)[C@@](C)(CO)[C@@H]5CC[C@]43C)[C@@H]12` (stereo partly drawn), the growth is -68.4% (active).

For `O=S(=O)(NCCNc1cc(-c2c(-c3cccc(O)c3)nc3sccn23)ccn1)c1ccc(Cl)cc1`, the growth is 80.6%.

As to `CC(C)(C)Nc1c(-c2c3ccccc3cc3ccccc23)nc2ccccn12`, the growth was 80.7%.

Take `CN(C)CCOC(=O)Nc1ccc(Cl)cc1`: the growth was 93.8%.

Take `CCOc1ccc(-c2nc3ccc(-c4nc5ccc(N6CCN(C)CC6)cc5[nH]4)cc3[nH]2)cc1OCC`: the growth is 19.4%.

In the case of `N[C@H]1CCC[C@@H]1NCCCCN1C(=O)c2cccc3cccc(c23)C1=O`, the growth is 52.4%.

As for `COc1ccc(/C=C(\C#N)n2nnc3cc(F)c(F)cc32)c(OC)c1OC`, the growth was 61.7%.

Regarding `COc1cc2ccccc2cc1C(=O)NC(=S)Nc1ccc(-c2nc3ccccc3[nH]2)cc1`, the growth is 52.9%.

As for `Cc1ccc(/C=C(\C#N)n2nnc3cc(Cl)c(Cl)cc32)cc1`, the growth was -14.9% (active).

Take `CC(C)(O)c1cccc(F)c1`: the growth is 89.5%.

Consider `O=C1Nc2ccc(Cl)cc2/C1=N/N=C/c1c[nH]c2ccccc12`, for which the growth was 64.3%.

For `N#Cc1c(-c2ccccc2)nc(SCC2CO2)nc1N1CCOCC1` (stereo not drawn), the growth was 71.4%.

Turning to `COc1cc2c(cc1OC)-c1ccc3cc4c(cc3c1N(CCCN(C)C)C2)OCO4`, the growth was 36.3%.

`C=C1C(=O)O[C@H]2[C@H]1CC/C(Cn1cc(CNCCc3c[nH]c4ccc(Cl)cc34)nn1)=C\CC[C@@]1(C)O[C@@H]21`: the growth was 59.7%.

In the case of `C#CC[C@H](N)C(=O)O`, the growth was 99.1% [20 µM].

Regarding `O=C(Oc1ccc([N+](=O)[O-])cc1)c1ccc(CBr)cc1`, the growth is 84.8%.

With `OC(CBr)c1ccnc2ccccc12` (stereo not drawn), the growth was 103%.

For `CCCNCC(=O)Nc1ccc(C(=O)OC(C)(C)CC)cc1`, the growth was 102%.

For the compound `CC(=O)c1cc2c(o1)C(=O)c1ccccc1C2=O`, the growth is -21.5% (active).

As for `CS(=O)(=O)c1ccc(-c2[nH]c3ccc(F)cc3c2/C=N/NC(N)=S)cc1`, the growth is 13.7%.

As to `CC(C)c1ccc(C(=O)OC(=O)c2ccc(C(C)C)cc2)cc1`, the growth was 116%.

As to `N=C(N)c1ccc(-c2ccc(-c3ccc(Cl)c(Cl)c3)o2)nc1`, the growth was -47% (active).

As to `N#C/C=C(\c1ccc([N+](=O)[O-])cc1)n1nnc2cc(Cl)c(Cl)cc21`, the growth was 2.77% (active).

With `CS(=O)(=O)c1ccc(-c2nc3cc(Cl)ccc3n2CC(=O)NO)cc1`, the growth is 93.8%.

Turning to `CC(=O)Nc1cccc(C2=CC(c3ccc(C)cc3)n3ncnc3N2)c1` (stereo not drawn), the growth was 87.8%.

As to `CCn1c(Sc2nnc(NC(=O)CCN3CCCC3)s2)nc2c1c(=O)n(C)c(=O)n2C`, the growth was 103%.

Turning to `N#Cc1c(NC(=O)c2cccc(C(F)(F)F)c2)sc2c1CCC(=O)C2`, the growth is -54.3% (active).

`CC(C)(C)c1ccc(C(=O)Nc2sc3c(c2C(N)=O)CCC(=O)C3)cc1`: the growth was -59.5% (active).

As to `CCOC(=O)c1c(C)nc2c(c1N)/C(=C/c1cc(OC)c(OC)c(OC)c1)C(=O)N2c1ccc(OC)cc1`, the growth was 67%.

Consider `Nc1nc(Nc2ccc(Cl)cc2)nn1S(=O)(=O)c1ccc(-c2ccc(F)cc2)cc1`, for which the growth was 87.8%.

As for `CCNCCNc1cc(-c2ccc(C(F)(F)F)cc2)c(C#N)c2nc3cc(Cl)c(Cl)cc3n12`, the growth is -73.2% (active).

As for `C=CCN1C(=O)[C@]2(SC1=S)[C@H](c1cccc(Cl)c1)CN(C)[C@]21C(=O)NC2C=CC(Cl)=C[C@H]21` (stereo partly drawn), the growth was 26.8%.

Take `O=C(/C=C/C12c3ccccc3C(c3ccccc31)C1C(=O)N(c3ccccc3)C(=O)C12)c1ccccc1` (stereo not drawn): the growth was -3.22% (active).

As for `O=S(=O)(Nc1ccsc1-c1nc(-c2ccccc2)no1)c1cc(Cl)cc(Cl)c1`, the growth is 102%.

Consider `CNC1(C#N)CCN(Cc2ccccc2)CC1`, for which the growth is 112%.

On to `COc1cc2cc(Oc3ccc(NC(=O)Nc4cc(C(F)(F)F)cc(C(F)(F)F)c4)cc3)c(C)nc2cc1OCCN1CCCCC1`, for which the growth was -97.3% (active).

For `CC(C)n1nc(C#Cc2cccc3cc(-c4cccc(C(F)(F)F)c4)ncc23)c2c(N)ncnc21`, the growth is 59.8%.

Regarding `N[C@@H]1CCC[C@H]1NCCCCN1C(=O)c2cccc3cccc(c23)C1=O`, the growth is 58.2%.

As to `CCN(CC)CCOC(=O)N1c2ccccc2Sc2ccccc21`, the growth is 81.9%.
